Unmarked numbers belong to inactive results. The rule behind the calls is not given here.
The compounds below were run on HIV-1 nucleocapsid protein NCp7 (binding to TG oligonucleotide) (assay: HIV Nucleocapsid (AID 346;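 note: potency is for inhibitors that block NC binding and lower polarization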)). Conditions: HIV-1 NC / fluorescein-TGTGTGTG probe, fluorescence polarization.
How it was run: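 Inhibition of nucleocapsid binding to single-stranded 5'-TGTGTGTG probe (10 nM) was measured by fluorescence polarization after 1 hr at room temperature with 100 nM protein under high-salt, zinc-containing, reducing conditions.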
Potency is the fitted concentration of half-maximal effect.

SMILES	Potency
Cc1noc(C)c1C(=O)N1CCC[C@@]2(CCN(Cc3ccccc3)C2)C1	> 20 µM
COc1ccccc1-c1ccc2ncnc(N3CCOCC3)c2c1	> 20 µM
COCC(=O)N1CCC2(CC1)CCN(C(=O)Nc1cccc(C#N)c1)CC2	> 20 µM
COCCNc1ncnc2ccc(-c3ccc(N(C)C)cc3)cc12	> 20 µM
CC(=O)N1CCC[C@@]2(CCN(C(=O)Nc3ccccc3)C2)C1	> 20 µM
CC(C)NC(=O)N1CC[C@@]2(CCCN(C(=O)c3ccco3)C2)C1	> 20 µM
CN(C)Cc1ccccc1-c1nc(NCc2ccccc2)c2ccccc2n1	> 20 µM
NCCn1c(=O)c(CCc2ccccc2)nc2cncnc21	> 20 µM
CN(C)c1nc(-c2cccc(C#N)c2)nc2ccccc12	> 20 µM
Cc1nc2cnc(N3CCOCC3)nc2n(Cc2ccc(F)cc2)c1=O	> 20 µM
O=c1c(-c2ccc(F)cc2)nc2cnc(N3CCOCC3)nc2n1CCc1ccccc1	> 20 µM
O=C(Nc1ccccc1)N1CC[C@@]2(CCCN(C(=O)c3csnn3)C2)C1	> 20 µM
CN(C)C(=O)c1ccc(-c2nc(Nc3ccncc3)c3ccccc3n2)cc1	> 20 µM
COc1ccc(-c2nc3cnc(N(C)C)nc3n(Cc3ccc(F)cc3)c2=O)cc1	> 20 µM
COCCn1c(=O)c(-c2cccc(C#N)c2)nc2cnc(OC)nc21	> 20 µM
Cc1ccccc1-c1nccc(Nc2ccc(F)cc2)n1	> 20 µM
COc1ncc2nc(-c3cccs3)c(=O)n(Cc3ccc(F)cc3)c2n1	> 20 µM
c1nc(N2CCOCC2)c2cc(-c3ccoc3)ccc2n1	> 20 µM
O=C(Nc1cccc(F)c1)N1CC[C@@]2(CCCN(C(=O)c3ccncc3)C2)C1	> 20 µM
CC(=O)NCCNc1nc(-c2ccccc2C)nc2ccccc12	> 20 µM

SMILES	Potency
COc1ccc2[nH]cc(CCNc3ccnc(-c4ccc(N(C)C)cc4)n3)c2c1	> 20 µM
COc1ccccc1CNc1nc(-c2ccc3c(c2)OCO3)nc2ccccc12	> 20 µM
Cc1noc(C)c1-c1cc(N2CCN(C)CC2)ncn1	> 20 µM
O=C(Nc1cccc(F)c1)N1CC2(CCN(C(=O)c3ccncc3)CC2)C1	> 20 µM
Cc1ccccc1-c1cncnc1N(C)Cc1ccco1	> 20 µM
Cc1noc(C)c1C(=O)N1CCC2(CCCN(Cc3ccccc3)C2)CC1	> 20 µM
COc1ccc(CNc2ncnc3ccc(-c4cccc(C#N)c4)cc23)c(OC)c1	> 20 µM
CC(C)NC(=O)N1CC2(CCN(C(=O)c3cc(C(F)(F)F)cc(C(F)(F)F)c3)CC2)C1	> 20 µM
COc1ccc(-n2c(=O)c(-c3cccs3)nc3cnc(OC)nc32)cc1	> 20 µM
COc1ccccc1-c1nc(N2CCN(C)CC2)c2ccccc2n1	> 20 µM
Cn1cccc1C(=O)N1CCC[C@@]2(CCN(Cc3cc(C(F)(F)F)cc(C(F)(F)F)c3)C2)C1	> 20 µM
CC(C)NC(=O)N1CC[C@@]2(CCCN(S(C)(=O)=O)C2)C1	> 20 µM
COc1ccc(NC(=O)N2CCCC3(CCN(C(=O)c4cc(C(F)(F)F)cc(C(F)(F)F)c4)CC3)C2)cc1	> 20 µM
c1ccc(CNc2ncncc2-c2ccoc2)cc1	> 20 µM
CC(C)CN1CCC2(CC1)CCN(S(=O)(=O)c1ccccc1)CC2	> 20 µM
O=C(c1ccncc1)N1CCC2(CC1)CCN(c1ccccn1)CC2	> 20 µM
Cc1ccccc1-c1cc(NCc2ccccc2)ncn1	> 20 µM
COc1cccc(Cn2c(=O)c(-c3cccs3)nc3cnc(N4CCOCC4)nc32)c1	> 20 µM
O=C(Nc1ccccc1)N1CCCC2(CCN(C(=O)c3cc(C(F)(F)F)cc(C(F)(F)F)c3)CC2)C1	> 20 µM
COc1ccc(NC(=O)N2CC[C@@]3(CCCN(C(=O)c4cnccn4)C3)C2)cc1	> 20 µM

Source: PubChem BioAssay (NCATS)
